Compound activity: PubChem, several laboratories
Compounds with a hit are over-represented: about 5.4% of the library has one in this group of screens.
PP1 inh: PP1-alpha (human) inhibition in PP5 counter-screen | purified PP1alpha, OMFP fluorescence | inhibition, % at 6.7 µM | 320,000 compounds, 0.9% hits;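 active = inhibition above the mean inhibition of all tested compounds plus 3 SD, computed separately for each screening campaign, cut at about 15% in these data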
Calb FLC: affects C. albicans growth with fluconazole; C. albicans CaCi-2 (fluconazole-resistant clinical isolate) + fluconazole, Alamar Blue growth, 48 h; growth inhibition, % (no concentration beside the values); 300,000 compounds, 0.57% hits; AID 1979;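 active = growth inhibition above about 58% in most replicates, limit read from the data, passing the limit was not always enough; inconclusive = exactly half the replicates above a set limit; inactive = most replicates below a set limit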;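 also: all wells also contain fluconazole at 8 µg/ml as a sub-toxic cotreatment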
ALR H2O2 inh: inhibitors of human sulfhydryl oxidase ALR; P55789; purified ALR, DTT oxidation, H2O2 HRP-luminol luminescence; inhibition, % (test concentration not listed); 290,000 compounds, 3.8% hits; AID 485317;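 active = mean replicate inhibition above about 79%, with every replicate also reaching it, limit read from the data; inconclusive = only one of the two criteria met; inactive = mean below limit and not every replicate reaching it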
Target sequence (P55789 whole entry, looked up): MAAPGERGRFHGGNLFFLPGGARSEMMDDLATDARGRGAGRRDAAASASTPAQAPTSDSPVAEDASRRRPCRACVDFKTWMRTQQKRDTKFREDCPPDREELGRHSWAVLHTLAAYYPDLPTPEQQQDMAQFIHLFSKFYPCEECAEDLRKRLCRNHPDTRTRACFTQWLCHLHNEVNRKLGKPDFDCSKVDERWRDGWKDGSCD
PP5 primary: inhibitors of human protein phosphatase 5 (PP5). P53041. purified PP5c, OMFP substrate fluorescence. inhibition, % at 6.7 µM. 320,000 compounds, 0.18% hits. AID 1987;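 active = inhibition above the campaign's mean inhibition across all tested compounds plus 3 SD, cut at about 9.5% in these data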
Target sequence (P53041 whole entry, looked up): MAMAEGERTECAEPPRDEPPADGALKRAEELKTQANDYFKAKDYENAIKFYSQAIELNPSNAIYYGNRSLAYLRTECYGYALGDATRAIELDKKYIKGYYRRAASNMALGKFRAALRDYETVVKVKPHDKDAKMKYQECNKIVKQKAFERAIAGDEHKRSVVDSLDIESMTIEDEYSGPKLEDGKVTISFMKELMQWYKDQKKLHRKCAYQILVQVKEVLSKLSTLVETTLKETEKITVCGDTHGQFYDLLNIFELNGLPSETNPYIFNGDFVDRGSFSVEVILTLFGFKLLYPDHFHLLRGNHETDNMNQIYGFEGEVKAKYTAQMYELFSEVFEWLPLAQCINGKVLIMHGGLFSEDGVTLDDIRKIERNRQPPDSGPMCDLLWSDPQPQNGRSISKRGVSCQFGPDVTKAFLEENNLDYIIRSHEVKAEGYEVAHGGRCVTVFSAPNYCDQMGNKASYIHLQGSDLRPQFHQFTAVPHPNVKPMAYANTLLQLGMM
CSC inhib: cancer stem cell inhibition; cancer stem cell-like cells viability, luminescence; inhibition, % at 7.5 µM; 300,000 compounds, 1.1% hits; AID 2717; in the data active = inhibition above about 75%; inconclusive = no clear call, values can overlap the other calls; tested in HMLE shEcad cells
Large screens that a line does not name were inactive.

CCOC(=O)N/N=C\c1ccc(OC(=O)c2ccco2)cc1	none
CC(C)Cn1c(N)c(C(=O)COC(=O)c2cc(-c3ccco3)nc3ccccc23)c(=O)n(C)c1=O	none
COc1ccc(C2CC(c3ccccc3)=NN2c2ccc(N)cc2)cc1 (stereo not drawn)	none
CCC(C(=O)NC(CC(=O)O)c1ccc(Cl)cc1)c1ccccc1 (stereo not drawn)	none
CCC(/C=N/Nc1ccc(S(=O)(=O)N2CCCC2)cc1[N+](=O)[O-])CC	none
Cc1ccc(S(=O)(=O)NCC(c2ccco2)S(=O)(=O)c2ccccc2)cc1 (stereo not drawn)	none
O=C1CC(c2ccc3c(c2)OCCO3)Oc2ccc([N+](=O)[O-])cc21 (stereo not drawn)	CSC inhib 77.4
COc1ccc(C(C2C(=O)CC(C)(C)CC2=O)C2C(=O)CC(C)(C)CC2=O)cc1CO	ALR H2O2 inh 96 (no result: PP1 inh, PP5 primary)
COc1ccccc1CNC(=O)CSc1ccc(Br)cc1	none (no result: ALR H2O2 inh)
CN1CCN(CCCNC(=O)Cn2ncc3c4ccccc4n(C)c3c2=O)CC1	none
CCCn1nc([N+](=O)[O-])c(C(C#N)c2nc3ccccc3o2)c(Cl)c1=O (stereo not drawn)	CSC inhib 79 (no result: ALR H2O2 inh)
COc1ccc(CCNC(=O)CSc2c[nH]c3ccccc23)cc1OC	ALR H2O2 inh 97.2
COCCC(=O)N1CCC(Oc2ccc(C(=O)NCCc3ccccn3)cc2)CC1	none
CCOc1ccccc1NC(=S)N1CCN(c2ccc(OC)cc2)CC1	none
O=C(NC1CCS(=O)(=O)C1)c1ccc(N2CCCCC2)c([N+](=O)[O-])c1 (stereo not drawn)	none
CC(=O)c1cccc(NC(=O)CSc2ncc(C(=O)Nc3ccccc3)c(=O)n2C)c1	ALR H2O2 inh 99
COc1ccc(C(=O)N/N=C/c2ccc(OC(=O)c3ccccc3)cc2)cc1	none
Cc1ccsc1/C=N\NC(=O)c1n[nH]c2c1CCC2	CSC inhib 129.7
Cc1ccc(C)c(NC(=O)c2ccccc2NS(=O)(=O)c2cc([N+](=O)[O-])ccc2C)c1	CSC inhib 97.4 (no result: Calb FLC)
O=C(CSc1cn[nH]n1)Nc1ccccc1F	none (no result: ALR H2O2 inh)
Cc1ccc(CNC(=O)C2CCC(=O)N2Cc2ccccc2Cl)cc1 (stereo not drawn)	none (no result: ALR H2O2 inh, CSC inhib)
CCN1C(=O)CC(N2CCC(C(=O)OC)CC2)C1=O (stereo not drawn)	none
Cc1[nH]n(-c2ccccc2)c(=O)c1C(c1cccc([N+](=O)[O-])c1O)c1c(C)[nH]n(-c2ccccc2)c1=O	none
CSc1ccc(/C=N/NC(=O)c2ccc(O)cc2)cc1	none
CC(NC(=O)/C(C#N)=C/c1ccc([N+](=O)[O-])o1)c1ccccc1 (stereo not drawn)	none (no result: ALR H2O2 inh, CSC inhib)
COc1ccc(Cc2c(O)nc(SCC(=O)NC(C)(C)C)[nH]c2=O)cc1	ALR H2O2 inh 84.4
C=CCC(CC(O)COCCC)C(=O)NNC(=S)Nc1ccccc1 (stereo not drawn)	ALR H2O2 inh 98
COc1cc(OC)cc(N(C(=O)C2COc3ccccc3O2)C(C(=O)NC2CCCCC2)c2ccc(O)cc2)c1 (stereo not drawn)	Calb FLC 90
O=C(NN1C(=O)/C(=C/C=C/c2ccco2)SC1=S)c1ccncc1	none
C=CCn1c(N)cc(=O)nc1SCC(=O)Nc1ccc(C(=O)OC)cc1	ALR H2O2 inh 99
CCCCN(C)C1=CC2=CC(=C(C#N)C#N)CCC2CC1 (stereo not drawn)	Calb FLC inconclusive
Cc1ccc(NC(=S)NNC(=O)Cn2nc([N+](=O)[O-])cc2C)cc1	ALR H2O2 inh 84.7
COc1ccc(N(CC(=O)NC2CCCC2)C(=O)CCC(=O)Nc2cc(C)on2)cc1	none (no result: ALR H2O2 inh, CSC inhib)
CCOc1ccc(/C=c2\sc3nc(-c4ccco4)nn3c2=O)cc1OCC	none
COc1ccc(NC(=O)c2ccc(COc3ccccc3Br)o2)cc1OC	CSC inhib 96
COc1ccc(/C=C2\C(=N)N3N=C(CC(=O)N4CCCCC4)SC3=NC2=O)cc1	ALR H2O2 inh 80
COC(=O)c1ccc(NC(=O)CNC(=O)c2sc3ccccc3c2Cl)cc1	PP1 inh 15 (no result: Calb FLC, ALR H2O2 inh, CSC inhib)
FC(F)(F)C1=CC(c2ccc(Cl)cc2)=NCCN1	ALR H2O2 inh 99
CC(NC(=O)CN(c1cccc(C(F)(F)F)c1)S(=O)(=O)c1ccc(Cl)c([N+](=O)[O-])c1)c1ccccc1 (stereo not drawn)	CSC inhib 98.1
N#C/C(=C(/O)CCl)c1nc2c(s1)CCc1ccccc1-2	none
Cc1nc(N2CCN(C)CC2)c2cc(-c3ccccc3)sc2n1	ALR H2O2 inh 96.5
Cc1ccc(OCC(=O)N(Cc2cccc(Cl)c2)C2CCS(=O)(=O)C2)cc1C (stereo not drawn)	none (no result: Calb FLC)
Cc1cccnc1NC(=O)c1ccc(S(=O)(=O)N2CCC(C)CC2)cc1	PP1 inh 16
CCN1C(=O)CC(N2CCC(Nc3ccc(OC)cc3)CC2)C1=O (stereo not drawn)	ALR H2O2 inh 98 (no result: Calb FLC)
CCN(CC)CCCNC(=O)c1sc2ncn(CC(=O)Nc3ccc(C)c(Cl)c3)c(=O)c2c1C	none
CCOC(=O)N1CCN(CC(O)c2ccc3cc[nH]c3c2)CC1 (stereo not drawn)	none
Cc1ccc(NC(=O)/C(C#N)=N/Nc2ccc(C(=O)O)cc2)c(C)c1	ALR H2O2 inh 76.2
O=C(NNC(=S)Nc1ccccc1)c1cccc(Br)c1	none
CCOC(=O)c1sc(NC(C)=O)nc1C	none
CCN(CC)S(=O)(=O)c1ccc(N/N=C(\C)c2ccc(OC)cc2O)nc1	Calb FLC 91.3 (no result: ALR H2O2 inh)
Cc1ccc(Br)cc1S(=O)(=O)N1CCN(c2ccccc2)CC1	none
O=C(Cn1cc(C(F)(F)F)ccc1=O)N/N=C/c1ccc(O)cc1	ALR H2O2 inh 99
CCOC(=O)N1CCC(N2Cc3cccc(C(=O)NCc4ccc(C)cc4)c3C2=O)CC1	none (no result: CSC inhib)
Cc1ccc2nc(Cl)c(/C=C/C(=O)c3ccco3)cc2c1	ALR H2O2 inh 97
O=C(Nc1ccccc1)Nc1cccc(-c2cn3cccnc3n2)c1	none
CCOC(=O)c1sc(=S)n(-c2ccccc2Cl)c1C	none (no result: ALR H2O2 inh)
O=C(CSc1nc(O)cc(=O)n1-c1ccccc1)Nc1ccc2c3c(cccc13)CC2	PP1 inh 16, ALR H2O2 inh 99 (no result: CSC inhib)
O=C(Nc1ccc(O)cc1)c1ccc(NC(=O)C2CCCO2)cc1 (stereo not drawn)	ALR H2O2 inh 99 (no result: PP1 inh, PP5 primary)
COc1ccccc1CNC(=O)CSc1ccc(-c2ccccn2)nn1	none
COc1cccc(NC(=O)Nc2cccs2)c1	none
O=C1CC(N2CCN(c3ccc(O)cc3)CC2)C(=O)N1Cc1cccs1 (stereo not drawn)	ALR H2O2 inh 99.2 (no result: Calb FLC)
Cc1ccccc1NCCNc1ccccc1C	ALR H2O2 inh 98.8
O=C(CCCOc1ccc(Cl)cc1Cl)N/N=C/c1ccccc1O	CSC inhib 168
Nc1ccc2nc(-c3cccs3)[nH]c2c1	ALR H2O2 inh 99
CC(C)C12CN3CCN(CC(C3)/C1=N\NC(=O)Nc1ccccc1)C2	none
O=C1CC(c2ccccc2)CC(O)=C1C=NCC1CCCO1 (stereo not drawn)	none
Cc1ccc(Cn2nnc3c(=O)[nH]c(C4CCN(S(=O)(=O)c5ccc(S(=O)(=O)NC6CC6)cc5)CC4)nc32)cc1	PP1 inh 17
CCC1=NN2C(=N)/C(=C\c3ccc(SCc4ccco4)o3)C(=O)N=C2S1	ALR H2O2 inh inconclusive
O=C(NC(=S)NNC(=O)c1cccs1)c1ccco1	ALR H2O2 inh 97.1
CN(Cc1nc(-c2cccnc2)no1)S(=O)(=O)c1ccccc1	none (no result: ALR H2O2 inh)
CCc1ccc(OCC(=O)N/N=C\c2ccco2)c([N+](=O)[O-])c1	ALR H2O2 inh 96
